Laboratory results: paper PMC4336329 (PLoS ONE, 2015)
Hit rate of the full screen: of about 310,000 compounds, about 14,000 (4.5%) showed an effect of 50% or more. Effects have a minus sign here. Only a selection was taken, and strong results are over-represented in it overall.
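Also: peak tail current of the secondary pulse compared with the same well before compound.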

The compounds below were run against human ether-à-go-go-related gene (hERG) potassium channel (human, UniProt Q12809) (assay: primary screen, population patch clamp on CHO cells stably expressing hERG; higher = less effect of the substance).
human ether-à-go-go-related gene (hERG) potassium channel, sequence (Q12809 whole entry, looked up): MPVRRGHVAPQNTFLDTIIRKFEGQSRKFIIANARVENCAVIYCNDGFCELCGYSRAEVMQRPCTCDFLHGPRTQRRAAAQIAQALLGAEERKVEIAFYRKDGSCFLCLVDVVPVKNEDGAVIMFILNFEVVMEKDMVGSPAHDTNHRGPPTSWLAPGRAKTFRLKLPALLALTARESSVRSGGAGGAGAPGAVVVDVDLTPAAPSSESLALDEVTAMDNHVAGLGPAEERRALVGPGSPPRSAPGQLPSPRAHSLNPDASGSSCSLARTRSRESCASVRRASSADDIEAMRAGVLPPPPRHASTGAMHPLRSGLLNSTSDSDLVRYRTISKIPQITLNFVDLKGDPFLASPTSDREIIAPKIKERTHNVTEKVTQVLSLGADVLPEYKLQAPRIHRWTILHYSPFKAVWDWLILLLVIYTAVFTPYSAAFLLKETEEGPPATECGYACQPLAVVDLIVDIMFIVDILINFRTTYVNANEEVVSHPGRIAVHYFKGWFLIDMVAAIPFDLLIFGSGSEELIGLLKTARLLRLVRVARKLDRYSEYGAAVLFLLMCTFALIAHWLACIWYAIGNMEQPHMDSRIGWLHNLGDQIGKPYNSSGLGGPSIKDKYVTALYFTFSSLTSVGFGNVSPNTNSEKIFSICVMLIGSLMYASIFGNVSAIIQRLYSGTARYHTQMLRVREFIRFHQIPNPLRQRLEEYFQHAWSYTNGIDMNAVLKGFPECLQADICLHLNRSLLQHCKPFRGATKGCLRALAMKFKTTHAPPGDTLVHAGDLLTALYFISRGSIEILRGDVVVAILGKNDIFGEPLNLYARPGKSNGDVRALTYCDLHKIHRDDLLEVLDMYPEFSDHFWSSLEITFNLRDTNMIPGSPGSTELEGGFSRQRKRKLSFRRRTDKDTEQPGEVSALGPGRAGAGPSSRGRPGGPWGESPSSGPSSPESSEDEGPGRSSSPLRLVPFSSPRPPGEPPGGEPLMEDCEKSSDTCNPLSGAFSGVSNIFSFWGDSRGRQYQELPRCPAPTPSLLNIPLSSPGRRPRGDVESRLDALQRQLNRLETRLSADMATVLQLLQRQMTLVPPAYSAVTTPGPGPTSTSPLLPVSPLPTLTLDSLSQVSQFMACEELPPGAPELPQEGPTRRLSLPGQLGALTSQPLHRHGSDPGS
In the case of O=C(CSc1nnc(SCc2ccc(Cl)cc2)s1)N1CCN(C(=O)c2ccco2)CC1, the “hERG current change (%, negative = inhibition) at 10uM” value is reported as -33.7%. For Cc1cc(C)c2c(CN3CCN(Cc4ccccc4)CC3)cc(=O)oc2c1C.Cl, the “hERG current change (%, negative = inhibition) at 10uM” value was -40.8%. Cc1c(CC(=O)N2C[C@H]3C[C@@H](C2)c2cccc(=O)n2C3)c(=O)oc2cc(O)c(Cl)cc12 was tested, and the “hERG current change (%, negative = inhibition) at 10uM” value was 9.44%. For O=C(CN1CCN(S(=O)(=O)c2ccc(F)cc2)CC1)NCC1(N2CCOCC2)CCCCC1, the “hERG current change (%, negative = inhibition) at 10uM” value was -18.6%. In the case of COc1ccccc1C(=O)OCC(=O)Nc1ccc(Cl)cn1, the “hERG current change (%, negative = inhibition) at 10uM” value is reported as 10.1%. With COc1ccccc1CN1CCN(Cc2ccc3ccccc3c2)CC1.O=C(O)C(=O)O the “hERG current change (%, negative = inhibition) at 10uM” value was -36.7%. With Cc1nn(-c2ccc(F)cc2)c(Cl)c1C(=O)OC(C)C(=O)N(C)C1CCCCC1 (stereo not drawn) the “hERG current change (%, negative = inhibition) at 10uM” value was -59%. COc1ccc(N2CCN(C(=O)c3ccc(CS(=O)Cc4ccc(Cl)cc4)o3)CC2)cc1 (stereo not drawn) was tested, and the “hERG current change (%, negative = inhibition) at 10uM” value was -50.1%. Cc1cc(C)cc(NC(=O)CN2CCC(NC(=O)c3cccc(F)c3)CC2)c1 was tested, and the “hERG current change (%, negative = inhibition) at 10uM” value was -39%. COc1cccc(/C=C/C(=O)OCC(=O)c2c[nH]c3ccccc23)c1OC was tested, and the “hERG current change (%, negative = inhibition) at 10uM” value was 9.29%. With CC(C)N1CCc2c(sc(NC(=O)CCc3ccccc3)c2C(N)=O)C1.Cl the “hERG current change (%, negative = inhibition) at 10uM” value was -57.2%. With CC(=O)N1CCN(CC(O)COc2ccc(OCc3ccccc3)cc2)CC1 (stereo not drawn) the “hERG current change (%, negative = inhibition) at 10uM” value was -17.7%. For COC(=O)C1=NN(C(=O)c2cccc(Cl)c2)C(O)(C(C)(C)C)C1 (stereo not drawn), the “hERG current change (%, negative = inhibition) at 10uM” value was 8.11%. With Nc1nc(CSC(=S)N2CCOCC2)nc(Nc2ccc(F)cc2)n1 the “hERG current change (%, negative = inhibition) at 10uM” value was 7.31%. In the case of Cc1ccccc1N1CCN(C2CCCN(C(=O)COc3ccccc3)C2)CC1 (stereo not drawn), the “hERG current change (%, negative = inhibition) at 10uM” value is reported as -62.7%. With Cc1ccc(-c2nn(-c3ccccc3)cc2C(=O)N2CCN(C3CCS(=O)(=O)C3)CC2)cc1 (stereo not drawn) the “hERG current change (%, negative = inhibition) at 10uM” value was -68.8%. In the case of CC1=Nc2ccccc2/C1=C/c1sc(=N)n(-c2nccs2)c1O, the “hERG current change (%, negative = inhibition) at 10uM” value is reported as 10.5%. O=C(c1ccc(Cl)cc1)N1N=C(c2ccccn2)CC1(O)C(F)(F)F (stereo not drawn) was tested, and the “hERG current change (%, negative = inhibition) at 10uM” value was -13.6%. With COc1cccc(NC(=O)CSc2nc3ccccc3c(=O)n2C)c1 the “hERG current change (%, negative = inhibition) at 10uM” value was -7.76%. With CS(=O)(=O)N1CCN(C2C3CC4CC(C3)CC2C4)CC1.O=C(O)C(=O)O (stereo not drawn) the “hERG current change (%, negative = inhibition) at 10uM” value was 26.3%. In the case of Cc1ccc(N/N=C(\C#N)C(=N)N2CCCCC2)cc1, the “hERG current change (%, negative = inhibition) at 10uM” value is reported as -47.7%. CCCC(=O)Nc1ccc(N2CCN(CC)CC2)c(Cl)c1.Cl was tested, and the “hERG current change (%, negative = inhibition) at 10uM” value was -47.8%. For CCOC(=O)c1cc2c(=O)n3ccccc3nc2n(CC(C)C)c1=NC(=O)c1c(-c2c(F)cccc2Cl)noc1C, the “hERG current change (%, negative = inhibition) at 10uM” value was 5.66%. For CCC(C(=O)Nc1ccccn1)c1ccccc1 (stereo not drawn), the “hERG current change (%, negative = inhibition) at 10uM” value was 1.4%. For C[Se]C[C@@H](N)C(=O)O.Cl, the “hERG current change (%, negative = inhibition) at 10uM” value was 12.3%. In the case of O=C(NCCc1nc2ccccc2[nH]1)c1ccc(Br)o1, the “hERG current change (%, negative = inhibition) at 10uM” value is reported as 3.87%. COc1ccc2cc(CCNC(=O)c3ccc(Br)o3)c(=O)[nH]c2c1 was tested, and the “hERG current change (%, negative = inhibition) at 10uM” value was -9.51%. For COc1cc(Cl)ccc1OCc1cc(C(=O)N2C[C@]3(C)C[C@H]2CC(C)(C)C3)no1, the “hERG current change (%, negative = inhibition) at 10uM” value was -8.91%. For CC(=O)c1ccccc1NS(=O)(=O)c1cccc2nonc12, the “hERG current change (%, negative = inhibition) at 10uM” value was -52.2%. For CN(CC(=O)Nc1ccc2c(c1)OCO2)S(=O)(=O)c1ccc(F)cc1, the “hERG current change (%, negative = inhibition) at 10uM” value was -4.45%. In the case of CCOC(=O)c1cccc(-[n+]2c(-c3ccccc3)cc(-c3ccccc3)cc2-c2ccccc2)c1.[O-][Cl+3]([O-])([O-])[O-], the “hERG current change (%, negative = inhibition) at 10uM” value is reported as -73.5%. In the case of Cc1ccc(-n2c3nc(=O)[nH]c(=O)c-3cc3cc([N+](=O)[O-])ccc32)cc1C, the “hERG current change (%, negative = inhibition) at 10uM” value is reported as -26.9%. With CCOC(=O)N1CCN(CC(=O)Nc2cc(OCC)ccc2OCC)CC1.Cl the “hERG current change (%, negative = inhibition) at 10uM” value was -68.1%. For Cc1ccc(NC(=O)/C(=C\c2cccnc2)NC(=O)c2ccccc2)cc1, the “hERG current change (%, negative = inhibition) at 10uM” value was -46%. With Cc1cc(C)cc(NC(=O)CCC(=O)Nc2cc(C)on2)c1 the “hERG current change (%, negative = inhibition) at 10uM” value was 8.01%. In the case of CC(C)(C)C(=O)NC1(C(F)(F)F)N=C2SCCN2C1=O (stereo not drawn), the “hERG current change (%, negative = inhibition) at 10uM” value is reported as -4.77%. In the case of Cc1ccc(/C(N)=N/OC(=O)CSc2ccccc2)cc1, the “hERG current change (%, negative = inhibition) at 10uM” value is reported as -5.49%. Cc1ccc(C(=O)NC(C)C2CC3CCC2C3)cc1 (stereo not drawn) was tested, and the “hERG current change (%, negative = inhibition) at 10uM” value was 19.1%. In the case of CCOc1ccc(S(=O)(=O)N2CCOCC2)cc1NC(=O)CN1C(=O)NC2(CCCC2)C1=O, the “hERG current change (%, negative = inhibition) at 10uM” value is reported as 5.87%. For Cc1cc(NC(=O)c2ccc(F)cc2)n(-c2ccccc2)n1, the “hERG current change (%, negative = inhibition) at 10uM” value was -80.2%. For COC(=O)c1cc(NC(=O)CC2NCCNC2=O)cc(C(=O)OC)c1 (stereo not drawn), the “hERG current change (%, negative = inhibition) at 10uM” value was 5.72%. With CCn1c(CNC(=O)c2ccc(Cl)cc2)nnc1SCC(=O)NC1=NCCS1 the “hERG current change (%, negative = inhibition) at 10uM” value was 18%.
